Source: PubChem BioAssay AID1159580 (chemical genetic matrix, 2015)
Hit rate of the full screen: of about 5,500 compounds, about 2,000 (36%) were called active. Another 18% or so got no clear call; they are omitted. Cut-off read from the data, not from the text of the source: active = normalized growth mostly below about 0.91 (no sharp cut-off); inconclusive = no clear call, values can overlap the other calls; inactive = mostly above about 0.92. This is one part of the list.

Assay: chemical genetic growth profiling, strain panel (AID 1159580);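 note: tested at 20 µM; growth read once vehicle control cultures reached saturation at 30 °C; 1 = growth at the plate median or of vehicle wells; lower values mean less growth of the strain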
Conditions: growth OD

Measured: normalized growth

COc1ccc(C(Cl)=C(c2ccc(OC)cc2)c2ccc(OC)cc2)cc1
inactive: S. cerevisiae deletion strains, locus YKL009W, strain mrt4, hits give low values 1.02 | S. cerevisiae deletion strains, locus YKL068W, hits give low values 1.02 | S. cerevisiae deletion strains, locus YKL085W, strain MDH1 (second series), hits give low values 0.98 | S. cerevisiae deletion strains, locus YKL085W, strain MDH1, hits give low values 0.98 | S. cerevisiae deletion strains, locus YKL160W, strain elf1, hits give low values 0.993 | S. cerevisiae deletion strains, locus YKL190W, strain CNB1, hits give low values 1.01 | S. cerevisiae deletion strains, locus YKR001C, strain vps1, hits give low values 1.01 | S. cerevisiae deletion strains, locus YKR026C, strain gcn3, hits give low values 1.01 | S. cerevisiae deletion strains, locus YKR091W, strain srl3, hits give low values 1.04 | S. cerevisiae deletion strains, locus YLL001W, strain dnm1, hits give low values 1.01 | S. cerevisiae deletion strains, locus YLL026W, hits give low values 1 | S. cerevisiae deletion strains, locus YLL041C, strain sdh2, hits give low values 1.02 | S. cerevisiae deletion strains, locus YLR027C, strain aat2, hits give low values 1.04 | S. cerevisiae deletion strains, locus YLR039C, strain RIC1, hits give low values 1.01 | S. cerevisiae deletion strains, locus YLR058C, strain SHM2, hits give low values 1.02 | S. cerevisiae deletion strains, locus YLR102C, strain apc9, hits give low values 1.02 | S. cerevisiae deletion strains, locus YLR113W, strain HOG1, hits give low values 0.97 | S. cerevisiae deletion strains, locus YLR221C, strain rsa3, hits give low values 0.995 | S. cerevisiae deletion strains, locus YLR258W, strain gsy2, hits give low values 1.02 | S. cerevisiae deletion strains, locus YLR262C, strain YPT6 (second series), hits give low values 1.07 | S. cerevisiae deletion strains, locus YLR262C, strain YPT6, hits give low values 1.02 | S. cerevisiae deletion strains, locus YLR268W, strain sec22, hits give low values 1.01 | S. cerevisiae deletion strains, locus YLR320W, strain mms22, hits give low values 1.01 | S. cerevisiae deletion strains, locus YLR330W, strain CHS5, hits give low values 1.01 | S. cerevisiae deletion strains, locus YLR342W, strain FKS1 (second series), hits give low values 0.988 | S. cerevisiae deletion strains, locus YLR342W, strain FKS1, hits give low values 1.01 | S. cerevisiae deletion strains, locus YLR357W, strain rsc2, hits give low values 1.04 | S. cerevisiae deletion strains, locus YLR370C, strain arc18, hits give low values 0.972 | S. cerevisiae deletion strains, locus YLR371W, strain rom2, hits give low values 1.03 | S. cerevisiae deletion strains, locus YLR384C, strain iki3, hits give low values 1.01 | S. cerevisiae deletion strains, locus YLR418C, strain cdc73, hits give low values 1.06 | S. cerevisiae deletion strains, locus YML016C, strain PPZ1, hits give low values 1.02 | S. cerevisiae deletion strains, locus YML032C, strain rad52, hits give low values 1 | S. cerevisiae deletion strains, locus YML120C, strain ndi1, hits give low values 0.982 | S. cerevisiae deletion strains, locus YML124C, strain tub3, hits give low values 1.03 | S. cerevisiae deletion strains, locus YMR058W, strain fet3, hits give low values 1.05 | S. cerevisiae deletion strains, locus YMR078C, strain ctf18, hits give low values 1.03 | S. cerevisiae deletion strains, locus YMR125W, strain sto1, hits give low values 1.01 | S. cerevisiae deletion strains, locus YMR129W, hits give low values 0.998 | S. cerevisiae deletion strains, locus YMR205C, strain PFK2, hits give low values 1.03 | S. cerevisiae deletion strains, locus YMR223W, strain ubp8, hits give low values 1.02 | S. cerevisiae deletion strains, locus YMR231W, strain pep5, hits give low values 1.02 | S. cerevisiae deletion strains, locus YMR263W, strain SAP30, hits give low values 1.04 | S. cerevisiae deletion strains, locus YMR307W, strain GAS1, hits give low values 1 | S. cerevisiae deletion strains, locus YNL067W, strain RPL9B, hits give low values 1.03 | S. cerevisiae deletion strains, locus YNL071W, strain lat1, hits give low values 1.03 | S. cerevisiae deletion strains, locus YNL128W, strain TEP1, hits give low values 1.03 | S. cerevisiae deletion strains, locus YNL183C, strain NPR1, hits give low values 0.905 | S. cerevisiae deletion strains, locus YNL209W, strain ssb2, hits give low values 1 | S. cerevisiae deletion strains, locus YNL233W, strain BNI4, hits give low values 1.02 | S. cerevisiae deletion strains, locus YNL248C, strain rpa49, hits give low values 0.962 | S. cerevisiae deletion strains, locus YNL250W, strain rad50, hits give low values 1.05 | S. cerevisiae deletion strains, locus YNL271C, strain bni1, hits give low values 1.01 | S. cerevisiae deletion strains, locus YNL298W, strain CLA4, hits give low values 1.01 | S. cerevisiae deletion strains, locus YNL307C, strain MCK1, hits give low values 1.02 | S. cerevisiae deletion strains, locus YNL322C, strain KRE1 (second series), hits give low values 1.03 | S. cerevisiae deletion strains, locus YNR049C, strain mso1, hits give low values 0.977 | S. cerevisiae deletion strains, locus YNR052C, strain pop2, hits give low values 1.02 | S. cerevisiae deletion strains, locus YOL006C, strain TOP1, hits give low values 1.12 | S. cerevisiae deletion strains, locus YOL012C, strain htz1 1.9 | S. cerevisiae deletion strains, locus YOL147C, strain pex11, hits give low values 1.02 | S. cerevisiae deletion strains, locus YOR001W, strain rrp6, hits give low values 1.04 | S. cerevisiae deletion strains, locus YOR061W, strain CKA2, hits give low values 1.01 | S. cerevisiae deletion strains, locus YOR069W, strain VPS5, hits give low values 1.02 | S. cerevisiae deletion strains, locus YOR070C, strain gyp1, hits give low values 1.02 | S. cerevisiae deletion strains, locus YOR080W, strain dia2, hits give low values 0.995 | S. cerevisiae deletion strains, locus YOR083W, strain WHI5, hits give low values 1.02 | S. cerevisiae deletion strains, locus YOR106W, strain vam3, hits give low values 1.07 | S. cerevisiae deletion strains, locus YOR136W, strain idh2, hits give low values 1.01 | S. cerevisiae deletion strains, locus YOR144C, strain elg1, hits give low values 1.01 | S. cerevisiae deletion strains, locus YOR184W, strain ser1, hits give low values 1 | S. cerevisiae deletion strains, locus YOR231W, strain MKK1, hits give low values 0.981 | S. cerevisiae deletion strains, locus YOR265W, strain rbl2, hits give low values 0.996 | S. cerevisiae deletion strains, locus YOR270C, strain vph1, hits give low values 1.09 | S. cerevisiae deletion strains, locus YOR290C, strain snf2, hits give low values 1 | S. cerevisiae deletion strains, locus YOR316C, strain cot1, hits give low values 1.02 | S. cerevisiae deletion strains, locus YPL051W, strain arl3, hits give low values 0.99 | S. cerevisiae deletion strains, locus YPL055C, strain LGE1, hits give low values 1.01 | S. cerevisiae deletion strains, locus YPL078C, strain atp4, hits give low values 1.04 | S. cerevisiae deletion strains, locus YPL106C, strain sse1, hits give low values 1.01 | S. cerevisiae deletion strains, locus YPL240C, strain hsp82, hits give low values 0.989 | S. cerevisiae deletion strains, locus YPL241C, strain CIN2, hits give low values 1.01 | S. cerevisiae deletion strains, locus YPL256C, strain CLN2, hits give low values 0.964 | S. cerevisiae deletion strains, locus YPR119W, strain clb2, hits give low values 1.02 | S. cerevisiae deletion strains, locus YPR141C, strain kar3, hits give low values 1.02 | S. cerevisiae deletion strains, locus YPR163C, strain tif3, hits give low values 1.03 | S. cerevisiae deletion strains, locus YPR167C, strain met16, hits give low values 1.02 | S. cerevisiae deletion strains, strain wtn01, hits give low values 1.02 | S. cerevisiae strains, strain wild type, hits give low values 1.02
